In all, about 5,500 compounds went through this assay and about 2,000 (36%) were called active. Another 18% or so got no clear call; they are omitted. Cut-off read from the data, not from the text of the source: active = normalized growth mostly below about 0.91 (no sharp cut-off); inconclusive = no clear call, values can overlap the other calls; inactive = mostly above about 0.92. The list shows a part of the results.
Test: chemical genetic growth profiling, strain panel (AID 1159580);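 note: tested at 20 µM; growth read once vehicle control cultures reached saturation at 30 °C; 1 = growth at the plate median or of vehicle wells; lower values mean less growth of the strain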
Settings: S. cerevisiae deletion strains, growth OD

Measured: normalized growth

OC(Cn1cncn1)(Cn1cncn1)c1ccc(F)cc1F
active: locus YDR137W, strain rgp1, hits give low values 0.508
inactive: locus YAL013W, strain DEP1, hits give low values 0.968 | locus YAL021C, strain ccr4, hits give low values 0.972 | locus YAL026C, strain drs2, hits give low values 0.911 | locus YAL030W, strain snc1, hits give low values 1 | locus YBL061C, strain skt5, hits give low values 0.995 | locus YBR009C, strain hhf1, hits give low values 0.998 | locus YBR021W, strain FUR4, hits give low values 0.936 | locus YBR023C, strain chs3, hits give low values 1.01 | locus YBR171W, strain sec66, hits give low values 0.971 | locus YBR229C, strain ROT2, hits give low values 1 | locus YBR231C, strain swc5, hits give low values 0.981 | locus YBR279W, strain paf1, hits give low values 1 | locus YCL011C, strain gbp2, hits give low values 1.01 | locus YCL016C, strain dcc1, hits give low values 0.987 | locus YCL029C, strain bik1, hits give low values 0.984 | locus YCL061C, strain MRC1, hits give low values 0.987 | locus YCL069W, strain vba3, hits give low values 1 | locus YCR088W, strain abp1, hits give low values 1.01 | locus YDL005C, strain med2, hits give low values 0.966 | locus YDL035C, strain GPR1, hits give low values 0.991 | locus YDL040C, strain nat1, hits give low values 1 | locus YDL074C, strain BRE1, hits give low values 1.03 | locus YDL101C, strain DUN1, hits give low values 0.993 | locus YDL134C, strain PPH21, hits give low values 1 | locus YDL185W, strain tfp1, hits give low values 0.948 | locus YDL192W, strain arf1, hits give low values 0.998 | locus YDR001C, strain nth1, hits give low values 1.01 | locus YDR069C, strain doa4, hits give low values 0.971 | locus YDR101C, strain arx1, hits give low values 1 | locus YDR150W, strain NUM1, hits give low values 0.985 | locus YDR159W, strain sac3, hits give low values 0.956 | locus YDR162C, strain NBP2, hits give low values 0.971 | locus YDR195W, strain ref2 1.1 | locus YDR297W, strain sur2, hits give low values 1 | locus YDR318W, strain mcm21, hits give low values 0.986 | locus YDR334W, strain swr1, hits give low values 0.996 | locus YDR335W, strain msn5, hits give low values 1.01 | locus YDR388W, hits give low values 1 | locus YDR392W, strain spt3, hits give low values 0.853 | locus YDR502C, strain sam2, hits give low values 0.992 | locus YEL003W, strain gim4, hits give low values 0.999 | locus YEL037C, strain rad23, hits give low values 1 | locus YEL061C, strain CIN8 (second series), hits give low values 1.01 | locus YEL061C, strain CIN8, hits give low values 0.993 | locus YER015W, strain faa2, hits give low values 1.01 | locus YER016W, strain bim1, hits give low values 1 | locus YER110C, hits give low values 0.974 | locus YER111C, strain swi4, hits give low values 0.999 | locus YER155C, strain BEM2 (second series), hits give low values 0.99 | locus YER155C, strain BEM2, hits give low values 1 | locus YER167W, strain BCK2, hits give low values 1.01 | locus YFR010W, strain ubp6, hits give low values 0.982 | locus YGL078C, strain dbp3, hits give low values 0.997 | locus YGL086W, strain mad1, hits give low values 0.997 | locus YGL167C, strain pmr1, hits give low values 1 | locus YGL173C, strain kem1, hits give low values 1.01 | locus YGL227W, strain vid30, hits give low values 1.01 | locus YGL240W, strain doc1, hits give low values 0.995 | locus YGL248W, strain PDE1, hits give low values 1.02 | locus YGL253W, strain hxk2, hits give low values 0.99 | locus YGR078C, strain PAC10, hits give low values 1.02 | locus YGR135W, strain pre9, hits give low values 0.979 | locus YGR252W, strain gcn5, hits give low values 1 | locus YHR013C, strain ard1, hits give low values 0.957 | locus YHR027C, strain rpn1, hits give low values 1.01 | locus YHR030C, strain SLT2, hits give low values 0.987 | locus YHR079C, strain IRE1 (second series), hits give low values 0.985 | locus YHR094C, strain hxt1, hits give low values 1.01 | locus YHR129C, strain ARP1, hits give low values 1 | locus YHR142W, strain chs7, hits give low values 1 | locus YHR200W, strain rpn10, hits give low values 0.961 | locus YIL066C, strain RNR3, hits give low values 1 | locus YIL073C, strain SPO22, hits give low values 0.943 | locus YIL125W, strain kgd1, hits give low values 1.01 | locus YIR030C, strain dcg1, hits give low values 0.997 | locus YJL092W, strain hpr5, hits give low values 0.998 | locus YJL095W, strain BCK1 (second series), hits give low values 1 | locus YJL095W, strain BCK1, hits give low values 1.07 | locus YJL115W, strain asf1, hits give low values 0.996 | locus YJL129C, strain trk1, hits give low values 1.06 | locus YJL134W, strain LCB3, hits give low values 0.994 | locus YJL154C, strain vps35, hits give low values 1.01 | locus YJL164C, strain tpk1, hits give low values 0.992 | locus YJL166W, strain qcr8, hits give low values 1 | locus YJL168C, strain set2, hits give low values 0.992 | locus YJL187C, strain SWE1 (second series), hits give low values 1.03
